Chlamy TAG: algal TAG accumulation induction. actives 0.84% (n = 44,000). calls only at 10 µM (by protocol). Chlamydomonas reinhardtii TAG, Nile Red fluorescence, 72 h; call rule not given here;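 further: hits raise Nile Red signal meaning more stored TAG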
* = called active by the depositor. This excerpt belongs to a sample that is enriched for hits.

`Clc1ccc(OCCCN2CCOCC2)cc1` gave Chlamy TAG inactive.
For COc1ccc(C(=O)Nc2ccc(S(=O)(=O)Nc3ncccn3)cc2)cc1[N+](=O)[O-] the results were Chlamy TAG inactive.
CC(C)Oc1ccc(C(=O)Nc2ccccc2C(N)=O)cc1 was read as Chlamy TAG inactive.
CCc1ccccc1NC(=O)c1ccccc1I was read as Chlamy TAG inactive.
Screening Cc1ccc(C(=O)Nc2ccncc2)cc1[N+](=O)[O-] returned Chlamy TAG inactive.
For CC(C)(Oc1ccc(Cl)cc1)C(=O)N1CCN(c2ccccn2)CC1 the results were Chlamy TAG inactive.
O=C(Nc1cccc(O)c1)c1ccc(F)cc1 was read as Chlamy TAG inactive.
For O=C(CSc1nnc(NC(=O)c2ccc3c(c2)OCO3)s1)c1ccccc1 the results were Chlamy TAG inactive.
Cc1c(NC(=O)C23CC4CC(CC(C4)C2)C3)c(=O)n(-c2ccccc2)n1C was read as Chlamy TAG inactive.
Screening O=C(Nc1ccc([N+](=O)[O-])cc1)c1cccc(Cl)c1Cl returned Chlamy TAG active.
Screening O=C(Nc1ccccn1)C12CC3CCC(CC(C3)C1)C2 returned Chlamy TAG inactive.
For COc1ccc(CN2CCCN(C)CC2)c(OC)c1 the results were Chlamy TAG inactive.
Screening CC(C)(C)c1ccc(-c2csc(N)n2)cc1 returned Chlamy TAG inactive.
`COc1ccc(-c2csc(-c3cccnc3)n2)cc1F` gave Chlamy TAG inactive.
O=C(Nc1ccc(Cl)cc1Cl)c1ccccc1 was read as Chlamy TAG inactive.
`CC1CCCN(C2CCN(Cc3ccccc3)CC2)C1` (stereo not drawn) gave Chlamy TAG inactive.
Screening CC(C)(C)c1ccccc1NC(=O)c1cccs1 returned Chlamy TAG inactive.
For COc1cc(NC(=O)c2ccccc2C)c(OC)cc1NC(=O)c1ccccc1 the results were Chlamy TAG inactive.
CN1CCN(CCOCCOc2c(Cl)cc(Cl)cc2Cl)CC1 was read as Chlamy TAG inactive.
For Cc1cc(Br)ccc1NC(=O)c1ccc2c(c1)C(=O)N(CC1CCCO1)C2=O (stereo not drawn) the results were Chlamy TAG inactive.
COc1ccc(N2CCN(Cc3cccs3)CC2)cc1 was read as Chlamy TAG inactive.
`CCCC(C)NC(=O)Cc1ccc([N+](=O)[O-])cc1` (stereo not drawn) gave Chlamy TAG inactive.
For N#CCCN(CCC#N)S(=O)(=O)c1ccc(Cl)cc1 the results were Chlamy TAG inactive.
Screening CCOC(=O)N1CCN(CC(O)COc2ccc(Cl)cc2Cl)CC1 (stereo not drawn) returned Chlamy TAG inactive.
Cc1ccc(NC(=O)CCC2CCCCC2)c([N+](=O)[O-])c1 was read as Chlamy TAG inactive.
For CC1CN(Cc2cc([N+](=O)[O-])c3cccnc3c2O)CC(C)O1 (stereo not drawn) the results were Chlamy TAG inactive.
CCS(=O)(=O)NC(C)c1ccccc1 (stereo not drawn) was read as Chlamy TAG inactive.
For COc1cccc(N2CCN(C3CCCC(C)C3)CC2)c1 (stereo not drawn) the results were Chlamy TAG active.
Screening CC(CCc1ccc(O)cc1)NC1C2CC3CC(C2)CC1C3 (stereo not drawn) returned Chlamy TAG active.
Screening Cc1ccc(-n2nc3cc(Cl)c(NC(=O)c4ccccc4[N+](=O)[O-])cc3n2)cc1 returned Chlamy TAG inactive.
Screening Cc1ccc(C(=O)Nc2ccc3oc(-c4ccncc4)nc3c2)cc1C returned Chlamy TAG active.
Screening CCC(C)c1ccc(NC(=O)c2ccc([N+](=O)[O-])cc2Cl)cc1 (stereo not drawn) returned Chlamy TAG inactive.
Screening c1ccc(CN2CCC(N3CCN(Cc4ccco4)CC3)CC2)cc1 returned Chlamy TAG inactive.
Cc1ccc(OCCCCN2CCOCC2)cc1 was read as Chlamy TAG active.
COc1ccc(N/C(C)=C/C(=O)c2ccccc2)c(OC)c1 was read as Chlamy TAG inactive.
CCN(CC(O)COc1ccc(Br)cc1)C1CCCCC1 (stereo not drawn) was read as Chlamy TAG active.
CCN(CC)c1cc(C)nc(N)n1 was read as Chlamy TAG active.
For c1ccc(CN2CCC(N3CCN(Cc4ccccn4)CC3)CC2)cc1 the results were Chlamy TAG inactive.
`Cc1ccc(OCC(O)CN2CCN(c3ccccc3)CC2)c(C)c1` (stereo not drawn) gave Chlamy TAG inactive.
`COc1ccccc1C(=O)Nc1ccc(-c2nnc(SCC(=O)Nc3ccccc3)n2C)cc1` gave Chlamy TAG inactive.
For Brc1ccc2ncnc(N3CCN(Cc4ccccc4)CC3)c2c1 the results were Chlamy TAG active.
`COc1cccc(OC)c1C(=O)Nc1ccc([N+](=O)[O-])cc1` gave Chlamy TAG inactive.
For O=[N+]([O-])c1ccc(-n2nc3ccc4nonc4c3n2)cc1 the results were Chlamy TAG inactive.
For CC(C)(C)NCCCOc1ccccc1F the results were Chlamy TAG inactive.
For COc1cccc(N2CCN(Cc3ccco3)CC2)c1 the results were Chlamy TAG inactive.
`COc1cc(CNC2CCC(C)C2)cc(OC)c1` (stereo not drawn) gave Chlamy TAG inactive.
COc1cc(C)nc(NCc2ccccc2)n1 was read as Chlamy TAG active.
`COCCCNC(=O)c1c(NC(=O)COc2ccc([N+](=O)[O-])cc2)sc2c1CCCC2` gave Chlamy TAG inactive.
COc1ccc(Cc2cnc(NC(=O)c3cccc([N+](=O)[O-])c3)s2)cc1 was read as Chlamy TAG inactive.
CCOc1ccccc1CN(C)CCc1ccccn1 was read as Chlamy TAG inactive.
`OC(CNCCc1ccccc1)CN1c2ccccc2Sc2ccccc21` (stereo not drawn) gave Chlamy TAG inactive.
`COc1ccc(C2=NN(C(C)=O)C(c3ccc(F)cc3)C2)cc1OC` (stereo not drawn) gave Chlamy TAG inactive.
O=c1c(CN2CCN(Cc3ccc4c(c3)OCO4)CC2)coc2ccccc12 was read as Chlamy TAG inactive.
Cc1c(NC(=O)c2ccccc2-c2ccccc2C(=O)O)c(=O)n(-c2ccccc2)n1C was read as Chlamy TAG inactive.
For COc1cc(/C=C/c2ccc3cccc(O)c3n2)cc([N+](=O)[O-])c1O the results were Chlamy TAG inactive.
CN1CCN(CCCOc2ccc(C(=O)c3ccccc3)cc2)CC1 was read as Chlamy TAG inactive.
CCOc1ccc(NC(=O)CC2Nc3cc(C)c(C)cc3NC2=O)c([N+](=O)[O-])c1 (stereo not drawn) was read as Chlamy TAG inactive.
`Cc1ccc(S(=O)(=O)n2cccn2)cc1` gave Chlamy TAG active.
Screening O=C(c1ccc([N+](=O)[O-])cc1)N1CCN(CCO)CC1 returned Chlamy TAG inactive.
COc1ccc(CN2CCN(Cc3cc(OC)c(OC)cc3[N+](=O)[O-])CC2)cc1OC was read as Chlamy TAG inactive.
Screening C/C(=C\c1ccccc1)CN(C)C1CCN(C)CC1 returned Chlamy TAG inactive.
`O=C(Nc1ccc(Cl)cc1)c1ccccc1Br` gave Chlamy TAG inactive.
`COc1ccccc1N1CCN(CCC(C)c2ccccc2)CC1` (stereo not drawn) gave Chlamy TAG inactive.
Screening COc1cc(C(=O)Nc2ccc(S(=O)(=O)Nc3ncccn3)cc2)cc(OC)c1OC returned Chlamy TAG active.
O=C(O)C1CCN(C(=O)c2ccc(F)cc2)CC1 was read as Chlamy TAG active.

Screening results (PubChem BioAssay)
